Only some compounds are listed: those with a hit (about 3.5% of all), similar ones and a draw of the others.
mHTT CaM bind: inhibitors of human mutant huntingtin-calmodulin interaction; AlphaScreen His-mHTT/GST-CaM binding, luminescence; hit rate 3.6% among 190,000; inhibition, % at 15 µM; AID 1671202; P42858;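 also: 0% = both proteins with DMSO and 100% = one protein alone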
Pf apPOL block: Pf-apPOL DNA polymerase inhibition | Recombinant Pf-apPOL, molecular beacon fluorescence, 1.5 h | hit rate 0.25% among 210,000 | inhibition, % at 10 µM
An asterisk follows results filed as active; i = inactive; · = not tested or not shown. Rule as the data show it: active = inhibition above about 50%; inactive = the rest.

SMILES	mHTT CaM bind	Pf apPOL block
Cc1nc(-c2ccc(S(=O)(=O)Nc3ccc4c(c3)OCCO4)s2)cs1	·	2
O=C1CCc2c1[nH]c1ccc(C3CCCCC3)cc21	10	4
COc1cc(-c2[nH]nc3c2C(c2ccoc2)C(C#N)=C(N)O3)cc(OC)c1OC (stereo unspecified)	9	-8
CCCOc1cccc(C(=O)Nc2sc3c(c2C(N)=O)CCCC3)c1	2	-10
Cc1[nH]c2ccccc2c1C(Nc1nccs1)c1ccc2c(c1)OCO2 (stereo unspecified)	83*	7
Cc1ccc(N2C=C(C#N)S(=O)(=O)c3ccccc32)cc1Cl	1	0
CC(C)(C)N1COc2ccc3c4c(oc3c2C1)C(=O)c1ccccc1C4=O	33	31
O=C(O)CNC1CS(=O)(=O)CC1S(=O)(=O)O (stereo unspecified)	-4	-2
Cc1c(C)n(CC(O)CNCCCO)c2ccccc12 (stereo unspecified)	15	3
Cc1cc(NC(=O)c2ccc(S(=O)(=O)N(C)C)o2)no1	-14	0
N/N=C1\CCCc2c1[nH]c1ccc(C(F)(F)F)cc21	i	·
O=C1[C@H](Cc2ccccc2)NCCCC[C@H](c2ccc(Cl)cc2)N1Cc1ccccc1	37	-6
COC(=O)c1ccc(Oc2c(C)oc3c4c(ccc3c2=O)OCN(Cc2ccccn2)C4)cc1	100*	-36
Cc1ccc(C)c(-c2noc(-c3c(O)c4ccccc4[nH]c3=O)n2)c1	-7	-12
Cc1ccc(CNC(=O)C2CCCN(c3nnc4ccccn34)C2)cc1 (stereo unspecified)	-1	-9
O=C(Nc1cccc(C(F)(F)F)c1)N1CCC2(CC1)Nc1ccccc1-n1cccc12	97*	4
CC1=NN(c2ccccc2)C(=O)/C1=C/C=C/c1ccccc1	71*	-2
COc1ncc(C(=O)N2CCN(c3cccc(Cl)c3)CC2)cn1	0	-1
COc1ccc(C2CC(=O)Nc3n[nH]c(-c4ccccc4)c32)c(OC)c1 (stereo unspecified)	80*	1
O=C1[C@H](Cc2ccccc2)NCCCC[C@H](c2ccco2)N1Cc1ccccc1	93*	2
COc1cccc(C2C3=C(Nc4ncnn42)c2ccccc2OC3c2cccc(F)c2)c1 (stereo unspecified)	37	-4
COc1cc(C2=NC(=CC=Cc3ccccc3)C(=O)O2)cc(OC)c1OC	·	-10
C=CCn1c(SCCC)nc(O)cc1=O	-7	-1
CS(=O)(=O)N(CC(=O)NCc1ccco1)c1cc(C(F)(F)F)ccc1Cl	-1	-5
Cc1ccc(Cl)cc1N1CCN(c2ncnc3c2nc2n3CCCC2)CC1	99*	1
SMILES	mHTT CaM bind	Pf apPOL block
Cc1cc(C)c(S(=O)(=O)N2CCCC(C)(C(=O)NCc3ccc(F)cc3)C2)cc1C (stereo unspecified)	61*	0
Cc1cccc(-c2noc(C3CCCN3C(=O)NCCc3ccccc3)n2)c1 (stereo unspecified)	9	1
O=[N+]([O-])c1cccc(NC2OCC(O)C(O)C2O)c1 (stereo unspecified)	7	1
Cc1ccnc(Nc2nc(CC(=O)Nc3ccc4c(c3)OCCO4)cs2)c1	16	0
O=C1/C(=C/c2ccc([N+](=O)[O-])cc2)C=C(c2ccccc2)N1c1ccc(F)cc1	18	0
O=C(c1cc2ccccc2[nH]1)N1CCC2(C1)NC(=O)N(Cc1ccc(F)cc1)C2=O (stereo unspecified)	-2	-2
CC(=O)NCc1csc(C2CCCN(C(=O)c3cc(F)cc(F)c3)C2)n1 (stereo unspecified)	-8	0
CC(=O)N1CCc2[nH]c3ccc(C(=O)NCc4ccc(N5CCCC5)cc4)cc3c2C1	89*	-2
O=C(Cc1ccc(F)cc1)Nc1nnc(C2=COCCO2)o1	51*	-3
CCc1cc2c(=O)c(-c3ccc4c(c3)OCCO4)c(C)oc2cc1OCC(=O)OC	6	55*
CNC(=O)C1CCCN1C(=O)Nc1ccccc1 (stereo unspecified)	1	1
COCCCn1cc(C(=O)Nc2cccc(C)n2)c2nn(-c3ccccc3)c(=O)c-2c1	-3	0
COCCCN1C(=O)C(O)=C(C(=O)c2cccs2)C1c1ccccc1 (stereo unspecified)	6	-6
O=C(NCCOc1cccc2cccnc12)c1ccc(Cl)cc1Cl	1	-2
C[C@@]12CCC=C[C@H]1[C@H](c1cccc(Br)c1)N(Cc1ccccc1)C2=O	21	0
CCN1CCN(c2ncc3c(n2)CCN(Cc2cccc(Br)c2)C3)CC1	57*	2
COc1ccccc1NC(=O)c1c(NCc2cccnc2)sc2c1CCC(C)C2 (stereo unspecified)	80*	-17
Cc1nn(C)c2c(=O)n(CC(=O)NCc3cccc(C(F)(F)F)c3)ccc12	-6	1
COc1cc(OC)c2c(-c3ccccc3)cc(=O)oc2c1C(CC(=O)N1CCOCC1)c1ccc2c(c1)OCO2 (stereo unspecified)	34	-4
O=C1[C@H](Cc2ccccc2)NC/C=C\C[C@H](c2ccco2)N1Cc1ccccc1	51*	1
Cc1cccc(-n2nc3c(c2NC(=O)c2cc([N+](=O)[O-])ccc2Cl)CS(=O)(=O)C3)c1C	6	5
O=C(Nc1nc(-c2ccccn2)cs1)c1ccc(N2C(=O)CCC2=O)cc1	100*	-6

High-throughput results as filed in PubChem.
